From PubChem BioAssay (NCATS)
Where “and” joins values, the source holds several entries; their conditions need not be identical. Equal values may be shown once. Records with an inconclusive call do not appear. Unmarked numbers belong to inactive results. Calls of active or inactive are those of the source. The call rests on the fitted dose curve; in most records, active means well fitted activation curve with a large enough effect; inconclusive means small, poorly fitted or top-dose-only effect; inactive means no such curve, though single readings can be large or run the other way.
Potency means the concentration at half of the fitted maximal effect.

The compounds below were run against Cellular tumor antigen p53 (Homo sapiens) (UniProt P04637) (assay: Primary qHTS for small molecule compounds that upregulate eGFP-tagged delta133p53alpha (in N-terminal) cells. (AID 2060322; further: nearly all actives have a fitted effect of over 75% in size;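 on activation: series mostly up to about 56 µM; 0% = DMSO vehicle and 100% = reference activator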)). Settings: NCI-H358 eGFP-delta133p53alpha fluorescence, 24 h; activation: active compounds read high.
Sequence of Cellular tumor antigen p53 (Homo sapiens) (P04637 whole entry, looked up): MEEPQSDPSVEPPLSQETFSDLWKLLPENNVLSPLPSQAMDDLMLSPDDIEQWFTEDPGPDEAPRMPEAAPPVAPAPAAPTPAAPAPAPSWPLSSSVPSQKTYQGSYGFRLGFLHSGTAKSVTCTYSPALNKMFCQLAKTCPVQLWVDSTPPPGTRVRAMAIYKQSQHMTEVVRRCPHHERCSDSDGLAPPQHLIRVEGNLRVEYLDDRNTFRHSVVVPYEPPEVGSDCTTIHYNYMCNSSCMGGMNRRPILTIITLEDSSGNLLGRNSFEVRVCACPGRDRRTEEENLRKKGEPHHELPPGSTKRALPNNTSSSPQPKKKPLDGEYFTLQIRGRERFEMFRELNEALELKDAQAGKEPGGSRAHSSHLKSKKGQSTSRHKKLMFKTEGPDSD
Outline: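 NCI-H358 cells pre-induced 24 h with 10 ng/ml doxycycline to express N-terminal eGFP-delta133p53alpha, then dosed 24 h at 37C without doxycycline; fixed, Hoechst-stained, GFP intensity by laser scanning cytometry, normalized to DMSO (0%) and 57.5 uM 5-azacytidine (100%).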
In the case of `CCCc1ncc(C[n+]2ccccc2C)c(N)n1`, the activation is reported as 13.4%.
`CN1CCCN=C1COC(=O)C(O)(c1ccccc1)C1CCCCC1` (centres undefined) was tested, and the activation was 2.51%.
`Nc1ccc(C(=O)NCC(=O)O)cc1` was tested, and the activation was -8.47%.
In the case of `O=C(NCC(O)CO)c1c(I)c(C(=O)NCC(O)CO)c(I)c(N(CCO)C(=O)CO)c1I` (centres undefined), the activation is reported as -8.37%.
Compound `C=C1CCC2[C@](C)(CO)C(O)CC[C@]2(C)C1CC=C1C(=O)OCC1O` (some centres undefined) has an activation of -28.9%.
Work on `O=C1C(CCS(=O)c2ccccc2)C(=O)N(c2ccccc2)N1c1ccccc1` (centres undefined) yielded an activation of 15.1%.
`COc1cc(C(=O)N2CCOCC2)cc(OC)c1OC` was tested, and the activation was 20.9%.
`C[N+]1(C)CCC(OC(=O)C(O)(c2ccccc2)C2CCCC2)C1` (centres undefined) gave an activation of 7.34%.
With `Cc1ccsc1/C=C/C1=NCCCN1C` the activation was -2.51%.
Compound `CC(=O)O[C@@H]1CC2C3CCc4cc(OC(=O)c5ccccc5)ccc4C3CCC2(C)[C@H]1OC(C)=O` (some centres undefined) has an activation of 6.21%.
With `O=C1c2ccccc2C(=O)c2c1ccc(O)c2O` the activation was -14.2%.
With `O=C(O)c1ccccc1OP(=O)(O)O` the activation was -6.21%.
`COC(=O)N[C@H](C(=O)N1CCC[C@@H]1c1ncc(-c2ccc(-c3ccc(-c4cnc([C@@H]5CCCN5C(=O)[C@@H](NC(=O)OC)C(C)C)[nH]4)cc3)cc2)[nH]1)C(C)C` showed an activation of 77.3%.
`Cc1c(C(N)=O)cc([N+](=O)[O-])cc1[N+](=O)[O-]` was tested, and the activation was -8.37%.
In the case of `Cc1cccc(C)c1NC(=O)c1ccc(N)cc1`, the activation is reported as -2.82%.
Work on `C[N+]12CCC(CC1)C(OC(=O)C(O)(c1ccccc1)c1ccccc1)C2` (centres undefined) yielded an activation of -8.47%.
In the case of `CC(C=CC1=C(C)CCCC1(C)C)=CC=CC(C)=CC(=O)O`, the activation is reported as 15.8% and -23.6%.
With `N#CSCC(=O)O` the activation was 1.69%.
`CCCCc1nc(Cl)c(CO)n1Cc1ccc(-c2ccccc2-c2nn[nH]n2)cc1` gave an activation of -19.2%.
Compound `[O-][n+]1cccc(/C(Cl)=N/OC[C@@H](O)CN2CCCCC2)c1` has an activation of -6.69%.
Compound `CO[C@H]1C=CC=C(C)C(=O)NC2=CC(=O)C(NCCN(C)C)=C(C[C@@H](C)C[C@H](OC)[C@@H](O)[C@@H](C)C=C(C)[C@@H]1OC(N)=O)C2=O` has an activation of 14.6%.
In the case of `CN(C)[C@@H]1C(=O)C(C(N)=O)=C(O)[C@@]2(O)C(=O)C3=C(O)c4c(O)cccc4C[C@H]3C[C@@H]12`, the Potency is reported as 17.4 µM (active).
In the case of `CCOc1ccccc1O[C@H](c1ccccc1)[C@H]1CNCCO1`, the activation is reported as -13%.
`COc1cc(C=C2CCC/C(=C\c3ccc(O)c(OC)c3)C2=O)ccc1O` was tested, and the Potency was 19.5 µM (active).
In the case of `C#C[C@]1(O)CC[C@H]2[C@@H]3CCC4=Cc5oncc5C[C@]4(C)[C@H]3CC[C@@]21C`, the activation is reported as -14.2%.
Work on `Cl/C(=C\n1cncn1)c1ccc(Cl)cc1Cl` yielded an activation of -2.82%.
Work on `NC(=O)Cc1cccc(C(=O)c2ccccc2)c1N` yielded an activation of 9.6%.
Compound `O=C1NC(=O)C(=Cc2cccc(C(F)(F)F)c2)S1` has an activation of 2.49%.
In the case of `CCc1cnn2c(NCc3ccc[n+]([O-])c3)cc(N3CCCC[C@@H]3CCO)nc12`, the Potency is reported as 0.0685 µM (active).
`COc1cccc2c1C(=O)c1c(O)c3c(c(O)c1C2=O)C[C@@](O)(C(=O)CO)C[C@H]3O[C@H]1C[C@H](N)[C@H](O)[C@H](C)O1` gave an activation of -35.6%.
With `CC(Oc1c(Cl)cccc1Cl)C1=NCCN1` (centres undefined) the activation was 3.35%.
`Cc1ccc([C@@H]2O[C@H](CO)[C@@H](O)[C@H](O)[C@@H]2O)cc1Cc1ccc(-c2ccc(F)cc2)s1` was tested, and the activation was -12.3%.
`COc1cc(C=CC(=O)CC(=O)C=Cc2ccc(O)c(OC)c2)ccc1O` was tested, and the Potency was 39.5 µM (active).
Compound `CCN(CC)C(=O)C1CN2CCc3cc(OC)c(OC)cc3C2CC1OC(C)=O` (centres undefined) has an activation of -9.21%.
`O=C(c1ccccc1)c1ccccc1` showed an activation of 16.4%.
In the case of `Cc1ccc(Cl)c(OCC(O)CNC(C)(C)C)c1` (centres undefined), the activation is reported as -2.51%.
Compound `OCc1ccccn1` has an activation of 8.37%.
Work on `Cc1ncc(Cl)cc1NCc1ccc(C(=O)N[C@@H](CC2CCCC2)C(=O)NC2CC2)s1` yielded an activation of -39.1%.
For `C[C@H]1[C@H](O)O[C@@H]2O[C@@]3(C)CC[C@@H]4[C@H](C)CC[C@@H]1[C@@]24OO3`, the Potency was 21.7 µM (active).
